In the supplement of paper PMC7530171:
Where “and” joins values, the source holds several entries; their conditions need not be identical. Equal values may be shown once. ± gives the standard deviation.

tested on: THP-1 macrophages infected with Mycobacterium tuberculosis H37Rv; experiment: intracellular M.tb growth inhibition relative to DMSO (0) and 4 uM bedaquiline (100); higher = stronger inhibition of intracellular bacterial growth; conditions: 10 µM; 4 days
Protocol: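 OICR kinase inhibitor library screened in duplicate at 10 uM against THP-1 macrophages (PMA-differentiated) infected with M. tuberculosis H37Rv-pTEC27 (tdTomato RFP), 4 days at 37 C. Rows with complete host cell loss (placeholder inhibition 0, cell loss 100) were removed.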

Row | SMILES | intracellular M.tb growth inhibition
1 | Cc1ccc(F)c(NC(=O)Nc2ccc(-c3cccc4[nH]nc(N)c34)cc2)c1 | -14.6 ± 21%
2 | COc1cc(SC)ccc1C(=O)N1CCC(Cc2ccccc2)CC1 | 41.8 ± 12%
3 | Cc1csc(-c2nnc(Nc3ccc(Oc4ncccc4-c4ccnc(N)n4)cc3)c3ccccc23)c1 | 126 ± 190%
4 | O=C(NOCC1CC1)c1cc(Br)c(F)c(F)c1Nc1ccc(I)cc1Cl | 59.8 ± 16%
5 | N#CC[C@H](C1CCCC1)n1cc(-c2ncnc3[nH]ccc23)cn1 | -157 ± 220%
6 | Cc1[nH]c(/C=C2\C(=O)Nc3cc(-c4ccccc4)ccc32)c(C)c1CCC(=O)O | -5.41 ± 25%
7 | Cc1cn(-c2cc(NC(=O)c3ccc(C)c(Nc4nccc(-c5cccnc5)n4)c3)cc(C(F)(F)F)c2)cn1 [Nilotinib] | -5.88 ± 8.3%
8 | COc1cc2nccc(Oc3ccc(NC(=O)Nc4ccc(F)cc4F)c(F)c3)c2cc1OC | 25.2 ± 4.6%
9 | O=C(Nc1ccc(-c2cn[nH]c2)cc1)C1COc2ccccc2O1 (stereo not given) [Rho Kinase Inhibitor V] | 27.7 ± 10%
10 | CCc1cncnc1N1CCN(Cc2nc3ccc(C(F)(F)F)cc3[nH]2)CC1 | 16.2 ± 23%
11 | CC(C)(C)n1nc(-c2cccc3ccccc23)c2c(N)ncnc21 [1-Naphthyl PP1] | 21.2 ± 3.2%
12 | O=C(C=Cc1ccccc1)NC(NC(=S)Nc1ccc(Cl)cc1)C(Cl)(Cl)Cl (stereo not given) | 12.9 ± 18%
13 | Cc1cnc(-c2cnc(NCCNc3ccc(C#N)cn3)nc2-c2ccc(Cl)cc2Cl)[nH]1 | 7.29 ± 24%
14 | Cn1cnc2c(F)c(Nc3ccc(Br)cc3Cl)c(C(=O)NOCCO)cc21 | 6.79 ± 5.7%
15 | Nc1ncnc2n[nH]c(Nc3ccc(F)cc3)c12 | -2.38% and 4.47%
